Shown is part of a subset that was picked to be rich in the strongest signals.
Experiments:
Experiment in all cases: glycan array binding signal (z-score within array); higher = stronger binding
Conditions in all cases: glycan notation: IUPAC condensed, linker removed
Fuc(a1-2)Gal(b1-4)Glc = biological target: Fuc(a1-2)Gal(b1-4)Glc
Summary of the method: (§1)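 From the Consortium for Functional Glycomics database, 3228 arrays were curated, keeping only those whose protein sequence was available. Binding is given as a within-array Z-score averaged across arrays sharing a protein sequence and across linkers. Negative Z-scores can be read as non-binding.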

[1] = biological target: Fuc(a1-2)Gal(b1-4)GlcNAc(b1-3)Gal(b1-4)GlcNAc(b1-3)Gal(b1-4)GlcNAc
Summary of the method: as §1

[2] = biological target: Fuc(a1-2)[Gal(a1-3)]Gal(b1-4)GlcNAc
Summary of the method: as §1

[3] = biological target: Fuc(a1-3)[Gal(b1-4)]GlcNAc(b1-2)Man(a1-6)[Gal(b1-4)GlcNAc(b1-2)Man(a1-3)]Man(b1-4)GlcNAc(b1-4)GlcNAc
Summary of the method: as §1

[4] = biological target: Fuc(a1-3)[Gal(b1-4)]GlcNAc(b1-4)Gal(b1-4)[Fuc(a1-3)]GlcNAc
Summary of the method: as §1

Gal(a1-3)GalNAc = biological target: Gal(a1-3)GalNAc
Summary of the method: as §1

[5] = biological target: Gal(b1-3)[Fuc(a1-4)]GlcNAc
Summary of the method: as §1

[6] = biological target: Gal(b1-4)GalNAc(a1-3)[Fuc(a1-2)]Gal(b1-4)GlcNAc
Summary of the method: as §1

Gal(b1-4)GlcNAc = biological target: Gal(b1-4)GlcNAc
Summary of the method: as §1

[7] = biological target: Gal(b1-4)GlcNAc(b1-2)Man(a1-3)[Gal(b1-4)GlcNAc(b1-2)Man(a1-6)]Man(b1-4)GlcNAc(b1-4)GlcNAc
Summary of the method: as §1

[8] = biological target: Gal(b1-4)GlcNAc(b1-3)Gal(b1-3)GlcNAc
Summary of the method: as §1

Glc(a1-6)Glc(a1-6)Glc = biological target: Glc(a1-6)Glc(a1-6)Glc
Summary of the method: as §1

GlcA(b1-6)Gal = biological target: GlcA(b1-6)Gal
Summary of the method: as §1

[9] = biological target: GlcNAc(b1-2)Gal(b1-3)GalNAc
Summary of the method: as §1

[10] = biological target: Man(a1-3)[Man(a1-6)]Man(b1-4)GlcNAc(b1-4)GlcNAc
Summary of the method: as §1

Man(a1-6)Man = biological target: Man(a1-6)Man
Summary of the method: as §1

[11] = biological target: Neu5Ac(a2-3)Gal(b1-3)[Fuc(a1-4)]GlcNAc
Summary of the method: as §1

[12] = biological target: Neu5Ac(a2-3)Gal(b1-4)GlcNAc(b1-2)Man(a1-3)[GlcNAc(b1-2)Man(b1-4)GlcNAc(b1-2)Man(a1-6)]Man(b1-4)GlcNAc(b1-4)GlcNAc
Summary of the method: as §1

[13] = biological target: Neu5Ac(a2-3)Gal(b1-4)GlcNAc(b1-2)Man(a1-3)[Neu5Ac(a2-6)Gal(b1-4)GlcNAc(b1-2)Man(a1-6)]Man(b1-4)GlcNAc(b1-4)GlcNAc
Summary of the method: as §1

[14] = biological target: Neu5Ac(a2-6)Gal(b1-4)GlcNAc
Summary of the method: as §1

Neu5Ac(b2-6)GalNAc = biological target: Neu5Ac(b2-6)GalNAc
Summary of the method: as §1

[15] = biological target: Neu5Gc(a2-3)Gal(b1-3)[Fuc(a1-4)]GlcNAc
Summary of the method: as §1

[16] = biological target: Neu5Gc(a2-3)Gal(b1-4)[Fuc(a1-3)]GlcNAc
Summary of the method: as §1

[17] = biological target: Neu5Gc(a2-6)Gal(b1-4)GlcNAc
Summary of the method: as §1

B1: Codakine (Codakia orbicularis), Q3KVL7_9BIVA (protein)
chain: MKILVAVFLVLVVVGTAAAGCPDGWTQFLDLCYIYQSAKASWASAQSSCQALGGILAEPDTACENEVLIHMCRENGDAGSFGPWLGGQKVGGAWQWSSSGAAFDYLRWGPNEPNNSGGNEDCLHYNWLSWNDLRCHYQASYLCQRAAE
**Q.** Which “glycan array binding signal (z-score)” value (Fuc(a1-2)Gal(b1-4)Glc) does the source give for B1 here?
**A.** Its value is -0.26.

**Q.** And the “glycan array binding signal (z-score)” value [1]?
**A.** Its value is -0.235.

**Q.** What about the “glycan array binding signal (z-score)” value [2] of the same binder?
**A.** Its value is -0.342.

**Q.** And the “glycan array binding signal (z-score)” value [3]?
**A.** Its value is 6.48.

**Q.** What about the “glycan array binding signal (z-score)” value [4] of the same binder?
**A.** Its value is -0.321.

**Q.** What about the “glycan array binding signal (z-score)” value (Gal(a1-3)GalNAc) of the same binder?
**A.** The value was -0.298.

**Q.** What about the “glycan array binding signal (z-score)” value [5] of the same binder?
**A.** The value was -0.203.

**Q.** And the “glycan array binding signal (z-score)” value [6]?
**A.** Its value is -0.419.

**Q.** What about the “glycan array binding signal (z-score)” value (Gal(b1-4)GlcNAc) of the same binder?
**A.** Its value is -0.3.

**Q.** What about the “glycan array binding signal (z-score)” value [7] of the same binder?
**A.** Its value is 4.02.

**Q.** What about the “glycan array binding signal (z-score)” value [8] of the same binder?
**A.** Its value is -0.239.

**Q.** What about the “glycan array binding signal (z-score)” value (Glc(a1-6)Glc(a1-6)Glc) of the same binder?
**A.** The value was -0.317.

**Q.** What about the “glycan array binding signal (z-score)” value (GlcA(b1-6)Gal) of the same binder?
**A.** The value was -0.302.

**Q.** What about the “glycan array binding signal (z-score)” value [9] of the same binder?
**A.** The value was -0.276.

**Q.** And the “glycan array binding signal (z-score)” value [10]?
**A.** The value was 4.3.

**Q.** What about the “glycan array binding signal (z-score)” value (Man(a1-6)Man) of the same binder?
**A.** Its value is 0.449.

**Q.** What about the “glycan array binding signal (z-score)” value [11] of the same binder?
**A.** Its value is -0.34.

**Q.** What about the “glycan array binding signal (z-score)” value [12] of the same binder?
**A.** Its value is 4.82.

**Q.** And the “glycan array binding signal (z-score)” value [13]?
**A.** Its value is 4.57.

**Q.** And the “glycan array binding signal (z-score)” value [14]?
**A.** The value was -0.224.

**Q.** And the “glycan array binding signal (z-score)” value (Neu5Ac(b2-6)GalNAc)?
**A.** Its value is -0.238.

**Q.** What about the “glycan array binding signal (z-score)” value [15] of the same binder?
**A.** The value was -0.265.

**Q.** What about the “glycan array binding signal (z-score)” value [16] of the same binder?
**A.** Its value is -0.234.

**Q.** And the “glycan array binding signal (z-score)” value [17]?
**A.** The value was -0.289.

Reference: the supplement of paper PMC8728848
